Assay [1] relates to Zika virus NS2B-NS3 protease. The assay can be described thus: Primary screen GU AMC qHTS for Zika virus inhibitors (AID 1347154). Also: nearly all actives have a fitted effect of over 70% in size. Also: potency is read from the fitted curve at half-maximal effect. The method in brief: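 Unlinked Zika NS2B hydrophilic domain/NS3 protease domain noncovalent complex (25 nM final) in 10 mM Tris-HCl pH 8.0, 0.01% Tween 20, with AMC peptide substrate. Fluorescence (ex 340, em 450 nm) change over 15 min, room temperature; percent inhibition fitted to 4-parameter Hill equation.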

Assay [2] relates to Zika virus NS2B-NS3 protease (linked construct). The assay is described as follows: Confirmatory screen NINDS AMC qHTS for Zika virus inhibitors (AID 1347152). Also: nearly all actives have a fitted effect of over 70% in size. Also: potency is read from the fitted curve at half-maximal effect. The method in brief: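 Linked NS2B-NS3 1 nM, Tris pH 8.0/0.01% Tween 20; cpd 15 min RT dark; + Nle-KRR-AMC 10 µM (Km 18.3 µM); read 0 and 15 min, 340/450 nm; %inh vs controls, 4-param Hill.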
(Quantitative high-throughput screening tests each substance at several concentrations.)

In assay [3] the test system is Zika virus NS2B-NS3 protease (unlinked complex). The assay can be described thus: Confirmatory screen GU AMC qHTS for Zika virus inhibitors (AID 1347153). Also: nearly all actives have a fitted effect of over 70% in size. Also: potency is read from the fitted curve at half-maximal effect. Put shortly: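 Unlinked enzyme 25 nM, Tris pH 8.0/0.01% Tween 20; cpd 15 min RT, dark; + AMC substrate 10 µM (Km 18.3 µM); 340/450 nm read at t0 and 15 min; % inhibition → 4-param fit.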
Assay [4] can be described thus: Confirmatory screen NINDS Rhodamine qHTS for Zika virus inhibitors (AID 1347161). Also: nearly all actives have a fitted effect of over 60% in size. Also: potency is read from the fitted curve at half-maximal effect. Put shortly: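 Each compound, titrated, sat 15 min with 25 nM linked protease before 1.5 microM Rhodamine110 substrate went in. Fluorescence gain over the next 15 min, in pH 8.0 Tris with Tween 20, gave Hill-fitted curves.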
Assay [5] is described as follows: Vero cells viability qHTS for Zika virus inhibitors (AID 1347167). Put shortly:
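To flag cytotoxic protease inhibitors, viability is measured by ATP-dependent luminescence (CellTiter Glo) after cells attached overnight receive compound for 24 to 48 hours in DMEM with 4% FBS.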

A short description of assay [6]: Tertiary RLuc qRT-PCR qHTS assay for Zika virus inhibitors (AID 1347169). Also: top concentration of the series differs between compounds; nearly all actives have a fitted effect of over 55% in size. Put shortly: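 Luminescence read-out: live-cell Renilla luciferase substrate applied to infected Vero cells, signal measured after 1-1.5 hrs. Cells had received compound before ZIKV-RLuc (Cambodian strain, MOI 1-2) infection and were incubated 48-72 hrs at 37 degrees C.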
(In general: In qPCR the cycle at which signal appears reflects the starting amount.)

Assay [7] is described as follows: qHTS to identify inhibitors of the type 1 interferon - major histocompatibility complex class I in skeletal muscle: primary screen against the NCATS LOPAC collection (AID 1347405).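 Also: lytic HiBiT luminescence reporting HLA-B protein level.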 The method in brief: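 After 24 h at 37 C with compounds (7-point, 1:4.3 dilutions, 46 uM top final) plus 4 ng/ml IFN-beta, luminescence from lytic HiBiT detection was measured. HLA-B*08:01 in C25cl48 myoblasts carried an endogenous C-terminal HiBiT tag; medium lacked dexamethasone.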

Assay [8] is described as follows: qHTS to identify inhibitors of the type 1 interferon - major histocompatibility complex class I in skeletal muscle: primary screen against the NCATS Pharmaceutical Collection (AID 1347407). Put shortly:
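HLA-B HiBiT myoblasts, dexamethasone-free growth medium + 4 ng/ml IFN-b; compounds pinned 1 h after seeding, […] from 46 uM; 24 h, 37 C, 5% CO2; lytic HiBiT detection, 10 min RT, luminescence.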

A short description of assay [9]: qHTS for inhibitors of adenylyl cyclases using a fission yeast platform: a pilot screen against the NCATS LOPAC library (AID 1347410). Put shortly:
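Read-out: fbp1-GFP fluorescence by laser scanning cytometry (488 nm laser), a gain of signal when AC/cAMP-PKA signalling is inhibited. Strain CHP2027 expressing AC9, GNAS and PDE4D2; compounds at up to 57 µM; 18 h, 30C.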

The nature of assay [10]: qHTS to identify inhibitors of the type 1 interferon - major histocompatibility complex class I in skeletal muscle: primary screen against the NCATS Mechanism Interrogation Plate v5.0 (MIPE) Libary (AID 1347411). Also: nearly all actives have a fitted effect of over 65% in size. Put shortly: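 Luminescence from CRISPR HiBit-tagged endogenous HLA-B in human myoblasts reported MHC class I level after 24 h of IFN-beta (4 ng/ml) plus compound. Compounds ran as 11-point 1:3 series, top 46 uM final.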

The target in assay [11] is Protein phosphatase 1D (Homo sapiens) (UniProt O15297). The assay can be described thus: RapidFire Mass Spectrometry qHTS Assay for Modulators of WT P53-Induced Phosphatase 1 (WIP1) (AID 1347424).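 Also: amount of dephosphorylated VEPPL-S-QETFS peptide product formed by WIP1; series mostly up to about 63 µM.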 Put shortly: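 Mass-spectrometric measurement of dephosphorylated peptide after a 5 min room-temperature reaction of 10 nM WIP1 with 2 uM phosphopeptide, following 1 h compound preincubation in 30 mM MgCl2 buffer.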
Chain of Protein phosphatase 1D (Homo sapiens) (O15297 whole entry, looked up): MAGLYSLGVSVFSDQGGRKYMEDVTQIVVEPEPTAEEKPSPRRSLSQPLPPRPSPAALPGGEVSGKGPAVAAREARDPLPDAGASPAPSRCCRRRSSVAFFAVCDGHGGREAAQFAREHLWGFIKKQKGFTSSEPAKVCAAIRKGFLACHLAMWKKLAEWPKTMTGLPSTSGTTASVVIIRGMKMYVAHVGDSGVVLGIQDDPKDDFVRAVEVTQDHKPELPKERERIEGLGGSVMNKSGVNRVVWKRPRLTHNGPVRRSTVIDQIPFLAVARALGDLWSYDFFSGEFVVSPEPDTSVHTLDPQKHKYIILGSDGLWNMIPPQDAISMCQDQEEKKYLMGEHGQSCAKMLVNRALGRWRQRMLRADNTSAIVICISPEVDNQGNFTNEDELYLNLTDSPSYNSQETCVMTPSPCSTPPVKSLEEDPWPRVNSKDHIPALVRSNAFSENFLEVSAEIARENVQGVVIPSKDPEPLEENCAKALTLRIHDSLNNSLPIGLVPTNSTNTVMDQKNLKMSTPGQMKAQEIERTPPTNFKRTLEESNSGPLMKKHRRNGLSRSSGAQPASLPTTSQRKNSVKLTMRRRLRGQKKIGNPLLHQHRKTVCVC

Assay [12] can be described thus: Validation qHTS assay for inhibitors of Activation Induced Cytidine Deaminase (AID): UDG Counterscreen signal (AID 1347427). The method in brief:
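Fluorescence at 560 nm excitation, 665 nm emission reports UDG signal after 250 mM NaOH (2x) addition and 30 min. Enzymes (AID 1 uM, UDG 2 U/mL, at 4/3x) preincubated 10 min with compound, then 4 h with 4x 250 nM DJC20/DJC23 substrate at room temperature.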

In assay [13] the test system is Zika virus NS2B-NS3 protease (linked). The assay is described as follows: 384 well plate NINDS AMC confirmatory qHTS for Zika virus inhibitors (AID 1347163). Also: potency is read from the fitted curve at half-maximal effect; nearly all actives have a fitted effect of over 50% in size. Put shortly: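 Fluorescence at 355/460 nm was read after 25 minutes of cleavage of 30 microM Ac-VKTGKR-AMC at room temperature, in the dark. Before substrate addition, compounds (up to 1 mM final) sat ~15 minutes with 5, 30 or 60 nM linked protease. Signals were normalized to no-enzyme and no-inhibitor wells.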

Assay [14] deals with Zika virus NS2B-NS3 protease (linked construct). The assay is described as follows: 384 well plate NINDS Rhodamine confirmatory qHTS for Zika virus inhibitors (AID 1347164).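 Also: fluorescence from protease cleavage of Ac-LKRR-rhodamine 110 substrate; potency is read from the fitted curve at half-maximal effect; nearly all actives have a fitted effect of over 65% in size.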 The method in brief: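 Fluorescence read at ex 485 nm/em 538 nm, 25 min after adding 10 microM Ac-LKRR-Rd substrate at room temperature in the dark; signal normalized to no-enzyme and no-inhibitor controls. Enzyme final 5, 30 or 60 nM; compounds, ~15 min preincubation.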

Values without a mark were called inactive. Inconclusive results are not listed. The source made the active and inactive calls. Calls follow the shape of the dose curve; as a rule, active = well fitted curve in the direction sought with a large enough effect; inconclusive = small, poorly fitted or top-dose-only effect, or another doubt; inactive = no such curve, though single readings can be large; an effect the other way counts as inactive or inconclusive.

Results on 17 molecules are retold here after PubChem BioAssay (NCATS).

Take `O=C1[C@H](Cc2ccc(O)cc2)N2C(=O)CCN(C(=O)NCc3ccccc3)[C@H]2CN1Cc1cccc2ccccc12`: the Potency result in assay [1] was “inactive”.
As for `Cc1c(CN2CCN(C(=O)C(C)C)CC2)sc2c(N3CCOCC3)nc(-c3cnc(N)nc3)nc12`, the Potency result in assay [1] is “inactive”.
Same read-out and setting: as for `COc1ccc([C@@H]2CC(=O)c3c(O)cc(O[C@@H]4O[C@H](CO[C@@H]5O[C@@H](C)[C@H](O)[C@@H](O)[C@@H]5O)[C@@H](O)[C@H](O)[C@@H]4O)cc3O2)cc1O`, the entry is “inactive”.
On to `Cc1[nH]c(=O)c(C#N)cc1-c1ccncc1`, for which the Potency entry in assay [2], in assay [3], in [1], in [4], in assay [6] and in [7] was “inactive” in each case. The Potency entry in [10] and in assay [11] was “inactive” throughout. Also, the molecule was classed as inactive in assay [5], in [8], in assay [9] and in [12].
With `O=C(C1CC1)N1CC[C@@H](Cn2c(-c3ccc(-c4ccc5occc5c4)cc3)nc3cnccc32)C1`, the Potency in assay [2] was 24.1 µM (active); in assay [3] it was 24.1 µM (active); in assay [1], 10.8 µM (active). Also, the result in assay [5] was inactive. The Potency entry in assay [10] was “inactive”.
With `CCn1c(-c2nonc2N)nc2c(C#CC(C)(C)O)ncc(OC[C@H]3CCCNC3)c21`, the Potency entry in assay [1] is “inactive”.
Turning to `CCn1c(-c2nonc2N)nc2cnc(Oc3cccc(NC(=O)c4ccc(OCCN5CCOCC5)cc4)c3)cc21`, the Potency entry in assay [1] is “inactive”.
Still for that read-out and setting: as for `Nc1nccc(-c2ccc3noc(-c4ccc(Cl)cc4)c3c2)n1`, the entry is “inactive”; as for `CCOc1cc(C=C2C(=O)N(c3ccccc3)N=C2C)cc(Cl)c1OCC(=O)OC`, “inactive”; as for `Cc1ccc(NC(=O)c2cccc(C(C)(C)C#N)c2)cc1Nc1ccc2ncn(C)c(=O)c2c1`, “inactive”.
In the case of `COc1ccccc1-c1cccc(-c2c(O)c3cc(C#N)c(Cl)cc3[nH]c2=O)c1`, the Potency result in assay [3] and in [10] was “inactive” in each case. The Potency in assay [1] is 49.4 µM (active); in [4], 27.8 µM (active); in assay [13] it was 50.1 µM (active); in [14], 7.08 µM (active). In addition, in [5], the result was inactive.
For `O=S(=O)(N=Cc1c(O)ccc2ccccc12)c1cccs1`, the Potency result in assay [1] was “inactive”.
Same read-out and setting: as for `C[C@]12CC[C@H](O)CC1=CC[C@@H]1[C@H]2CC[C@]2(C)C(c3cccnc3)=CC[C@H]12`, the entry is “inactive”.
On the same count and under the same terms, as for `Cc1ccc2c(c1)C(=O)[C@@]1(O)CCN(c3ccccc3)C1=N2`, the entry is “inactive”.
As for `CCCCNc1cc(C(=O)O)cc(S(N)(=O)=O)c1Oc1ccccc1`, in assay [2], the Potency was 27.1 µM (active). The Potency entry in assay [3], in assay [6], in [7], in assay [10] and in assay [11] was “inactive” each time. Besides, the outcome in assay [5], in assay [8], in assay [9] and in assay [12] was inactive.
Take `O=C(C=Cc1ccc(/C=C/C(=O)Nc2ccc(C3=NCCN3)cc2)cc1)Nc1ccc(C2=NCCN2)cc1`: in assay [1], the Potency entry was “inactive”.
For `O=c1n(CCCN2CCN(c3cccc(Cl)c3)CC2)nc2ccccn12`, the Potency in assay [2] was 24.1 µM (active); in assay [1] it was 26.7 µM (active). For the same molecule, the Potency result in assay [4], in [7] and in assay [11] was “inactive” each time. For the same molecule, the molecule was classed as inactive in assay [5], in [8], in assay [9] and in [12].
